The sample as a whole holds a higher share of hits than the screen did.
ALOX12 inh: ALOX12 (human) lipoxygenase inhibition; P18054; purified 12hLO, xylenol orange hydroperoxide absorbance; Potency, µM (titrated, usually from 108 µM), for the others: at the highest dose activity change, negative = inhibition, hits mostly inhibitors; hit rate 1.1% among 580,000; also: potency is read from the fitted curve at half-maximal effect
Target sequence (P18054 whole entry, looked up): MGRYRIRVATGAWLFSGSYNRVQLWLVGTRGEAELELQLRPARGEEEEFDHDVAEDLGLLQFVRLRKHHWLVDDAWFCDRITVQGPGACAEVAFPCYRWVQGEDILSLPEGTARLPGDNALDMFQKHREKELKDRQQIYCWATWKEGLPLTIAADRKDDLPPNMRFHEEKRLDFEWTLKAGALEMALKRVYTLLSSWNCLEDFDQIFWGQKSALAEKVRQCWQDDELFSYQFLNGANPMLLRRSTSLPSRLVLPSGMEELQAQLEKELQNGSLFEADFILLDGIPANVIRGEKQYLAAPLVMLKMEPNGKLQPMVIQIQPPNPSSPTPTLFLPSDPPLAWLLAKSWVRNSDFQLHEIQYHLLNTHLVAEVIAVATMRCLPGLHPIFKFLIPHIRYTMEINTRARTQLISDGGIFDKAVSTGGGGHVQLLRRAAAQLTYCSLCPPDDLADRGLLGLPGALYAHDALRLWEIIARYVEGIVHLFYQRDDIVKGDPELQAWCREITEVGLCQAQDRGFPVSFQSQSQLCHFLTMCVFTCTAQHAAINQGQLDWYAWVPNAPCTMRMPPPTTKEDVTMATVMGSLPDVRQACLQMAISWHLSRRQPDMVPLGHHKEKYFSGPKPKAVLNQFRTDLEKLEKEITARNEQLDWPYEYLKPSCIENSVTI
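Purified human 12hLO at 150 nM in 25 mM Hepes, 0.01% Triton X-100, pH 7.0, preincubated 15 min at room temperature with compound. Reaction started with 40 uM arachidonic acid, 30 min at room temperature. Hydroperoxide measured by Fe-xylenol orange, 573/405 nm absorbance ratio.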
HT1080NT lethal: kills 2HG-producing HT-1080-NT fibrosarcoma cells; HT-1080-NT fibrosarcoma viability, CellTiter-Glo ATP luminescence, 48 h; Potency, µM (top dose mostly 46.1 µM), for inactives: at the top dose activity, negative = less viability, usual class: cytotoxic; hit rate 1.6% among 360,000;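 also: NT is the 2HG producing partner of a matched IDH1 knockdown line; potency is read from the fitted curve at half-maximal effect; 0% = DMSO-treated cells and -100% = media-only wells without cells; nearly all actives have a fitted effect of over 55% in size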
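750 cells/well, RPMI + 5% FBS; 2 h settle, compound pin-transfer, 48 h at 37 degrees C. CellTiter-Glo 10 min RT, luminescence. Normalized to DMSO and media-only wells.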
IL-1B inflam inh: inhibitors of inflammasome signaling (IL-1 beta secretion) | THP-1 LPS/ATP IL-1B secretion, AlphaLISA, 16 h; stronger effect = lower value | activity change, % at 57.5 µM | hit rate 4.7% among 360,000 | AID 743279; in the data active = activity change below about -50%; inconclusive = mostly about -30% to -49%
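Secreted IL-1B measured by AlphaLISA bead assay after 16 h compound exposure of THP-1 cells; compounds (final up to 57.5 uM) added 1 h before LPS (250 ng/mL) and ATP (1.25 mM) stimulation; lower signal means less secretion.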
DT40 TDP1 CPT: DT40-hTDP1 cell growth loss with CPT. chicken DT40 Tdp1-/-;hTDP1 cells + 20 nM CPT, ATP luminescence, 48 h. Potency, µM (series often up to 46.2 µM), for inactives: top-dose activity change, negative = growth inhibition, usual class: inhibitors. hit rate 12% among 420,000; also: potency is read from the fitted curve at half-maximal effect; nearly all actives have a fitted effect of over 55% in size
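Cell growth measured by CellTiter-Glo luminescence after a minimum 48 h, 37 C compound exposure with 20 nM CPT in Tdp1-knockout DT40 cells stably expressing hTDP1, seeded 400/well; qHTS titration format.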
HT1080 IDH1KD tx: HT-1080 IDH1 knockdown cell toxicity (counter line); hit rate 2% among 360,000; HT-1080 IDH1 knockdown viability, ATP luminescence, 48 h; Potency, µM (series often up to 46.1 µM), without a hit: at the top dose activity, negative = toxicity, hits mostly cytotoxic;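 also: potency is read from the fitted curve at half-maximal effect; 0% = DMSO wells and -100% = cell-free medium wells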
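% activity derives from luminescence (CellTiter-Glo), normalised to DMSO and no-cell wells. HT-1080-IDH1KD cells, 750/well, had 48 h compound exposure at 37 °C.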
DT40 TDP1 no CPT: qHTS for Inhibitors of human tyrosyl-DNA phosphodiesterase 1 (TDP1): qHTS in cells in absence of CPT. DT40 Tdp1-/- hTDP1 cells, no CPT, ATP luminescence, 48 h. Potency, µM (series often up to 46.2 µM), for the others: at the top dose activity change, negative = growth inhibition, usual class: inhibitors. hit rate 15% among 420,000. AID 686978, 2013; also: potency is read from the fitted curve at half-maximal effect; nearly all actives have a fitted effect of over 55% in size
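Chicken DT40 Tdp1-/- cells complemented with human TDP1, screened without camptothecin (DMSO vehicle only), 400 cells/well. Compounds pin-transferred, cells incubated at 37 °C for at least 48 hr. Growth read as ATP-dependent luminescence (CellTiter-Glo, 30 min at RT).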
Starred values were filed as active, the others as inactive; ? = inconclusive; / = no result given; [ ] = dose if it differs, or a comment. Unless noted, calls follow the shape of the dose curve; as a rule, active = well fitted curve in the direction sought with a large enough effect; inconclusive = small, poorly fitted or top-dose-only effect, or another doubt; inactive = no such curve, though single readings can be large; an effect the other way counts as inactive or inconclusive. Unless noted, % is scaled to controls: 0 for no effect and ±100 for the full control effect.

SMILES	ALOX12 inh	HT1080NT lethal	IL-1B inflam inh	DT40 TDP1 CPT	HT1080 IDH1KD tx	DT40 TDP1 no CPT
Cc1ccc(OCc2nc(C#N)c(NCc3ccncc3)o2)c(C)c1	-18%	/	/	/	/	/
CCOC(=O)C1(CCOc2ccccc2)CCN(Cc2cccc3c2OCO3)CC1	-3%	21µM*	-84*	23µM*	?	15µM*
Cc1ccnc(N(C(=O)Nc2ccccc2)C2=NCC(C)(C)S2)c1	13%	10%	80	40%	3%	0%
N#Cc1cccc(NC(=O)N[C@H]2[C@H](O)[C@@H](Oc3ccccc3)[C@@H]3OC[C@H]2O3)c1	-4%[176 µM]	/	/	/	/	/
Cc1ccc(Cl)cc1N1CCN(C(=O)c2ccc(NC(=O)c3nsc4ccccc34)cc2)CC1	-16%	/	/	?	/	18µM*
Cc1nc2c(cnn2-c2ccccc2Cl)c(=O)n1-c1ccc(N2CCC(C)CC2)cc1	98%	-10%	?	16µM*	-27%	?
COCCNC(=O)C1COC2(CCN(C(=O)c3ccc(F)cc3)CC2)N1C(=O)c1ccc(C)cc1 (stereo unspecified)	-1%	/	/	/	/	/
Cc1ccccc1C(=O)NC1CCN(c2nc3ncccc3o2)CC1	4%[176 µM]	/	/	/	/	/
COc1cc[n+]([O-])cc1[N+](=O)[O-]	19%	18%	-19	?	20%	2.3µM*
CC(=O)c1ccc(NC(=O)C(=O)c2c[nH]c3ccccc23)cc1	50%	/	/	/	/	/
CC(C)C1(c2ccsc2)NC(=O)NC1=O (stereo unspecified)	-24%	-4%	0	3%	-2%	-2%
C[C@@H]1CC=C[C@@H]2[C@H]1C(=O)N(Cc1ccccc1)[C@H]2c1cccc(C#Cc2ccccc2)c1	?	-29%	33	29µM*	?	10µM*
Cc1ccc(-n2c(COc3ccccc3)nnc2SCC(=O)O)cc1	?	10%	-4	-4%	-1%	-4%
COc1ccc(CC(=S)N2CCOCC2)cc1	?	13%	40	?	12%	18µM*
CCCCCn1nc(C(=O)Nc2ccc(F)cc2)c2ccccc2c1=O	-2%	/	/	/	/	/
CCCCn1nc(C(=O)N[C@@H](CCSC)c2nc3ccccc3[nH]2)c2ccccc2c1=O	221%	?	-21	26µM*	?	?
CC(C)c1ccc(C2Sc3ccccc3NC3=C2C(=O)c2ccccc23)cc1 (stereo unspecified)	?	/	/	16µM*	/	16µM*
Cc1cc(NC(=O)c2ccco2)cc(-c2nc3cc(Cl)ccc3o2)c1O	-8%	/	/	18µM*	/	12µM*
COc1ccc(CNC(=O)NC(c2ccccc2)c2ccncc2)cc1 (stereo unspecified)	3%	/	/	/	/	/
N#Cc1ccc(O[C@@H]2CCOC[C@H]2NC(=O)C2(N3CCCC3)CCCC2)cc1	45%	/	/	/	/	/
O=C1CCC(c2ccccc2)=NN1c1ccccc1	29%	/	/	/	/	/
Cc1nnc(SC(C)C(=O)c2c[nH]c3ccccc23)s1 (stereo unspecified)	0%	/	/	/	/	/
O=C(Nc1cccc(OC(F)(F)F)c1)c1cccc2c(-c3cccnc3)coc12	/	?	-28	23µM*	?	21µM*
CCOC(=O)Nc1ccc(NS(=O)(=O)c2ccc(F)cc2C)cc1	25µM*	/	/	/	/	/
COc1nccnc1NS(=O)(=O)c1ccc(NCc2ccccc2O)cc1	-7%	-7%	18	1%	-16%	-8%
SMILES	ALOX12 inh	HT1080NT lethal	IL-1B inflam inh	DT40 TDP1 CPT	HT1080 IDH1KD tx	DT40 TDP1 no CPT
CC(=O)Oc1ccc(/C=N/NC(=O)CCSc2ccccc2)cc1	-9%	-4%	48	?	-5%	18µM*
CC1CCN(C(=O)c2nn(C(C)C)c(=O)c3ccccc23)c2cc(Cl)ccc2S1 (stereo unspecified)	-28%	/	/	/	/	/
Cc1ccc(C(=O)N(C)CC(=O)Nc2cccc(F)c2)cc1S(=O)(=O)N1CCCCC1	-7%	1%	3	?	-6%	?
CC(C)C(C)NC(=O)CCn1cnc2c1c(=O)n(C)c(=O)n2C (stereo unspecified)	-13%	/	/	/	/	/
N#CCCCN1C(=O)C(O)(CC(=O)c2ccc3c(c2)OCCO3)c2ccccc21 (stereo unspecified)	?	13%	12	?	16%	?
CCc1nncn1C1CCN(S(=O)(=O)c2ccc(C)c(C)c2)CC1	1%	/	/	/	/	/
CCOc1cc(C2CC(=O)Nc3cc4c(cc32)OCCO4)ccc1O (stereo unspecified)	-14%	/	/	18µM*	/	?
Cc1ccc(CNC(=O)C(C)N2CCCC(C(F)(F)F)C2)cc1 (stereo unspecified)	8%	/	/	/	/	/
CC(C)c1ccc(S(=O)(=O)N2CCN(C(C)C(=O)Nc3ccccc3-c3ccccc3)CC2)cc1 (stereo unspecified)	-22%	14%	0	18µM*	12%	?
O=C(c1cc(F)ccc1F)N1CCC[C@H]1c1nc(-c2ccc(F)cc2)no1	7%	/	/	/	/	/
COc1ccc(CN(C(=O)c2cccc(F)c2)C2CC2)c(OC)c1	23%	/	/	/	/	/
COc1ccc(C2=C(C)C(=NCCCN3CCN(c4cc(C)ccc4C)CC3)NS2(=O)=O)cc1	?	/	/	4.6µM*	/	-103%
CC1c2cc3c(cc2CCN1CC(=O)Nc1ccc(S(=O)(=O)N2CCCC2)cc1)OCCCO3 (stereo unspecified)	5%	-5%	-28	?	-11%	-25%
Cc1cccc(N2CCN(C(=O)CC(NC(=O)c3ccccc3)c3ccccc3)CC2C)c1 (stereo unspecified)	-24%	0%	-11	?	9%	29µM*
N#Cc1c(NCCN)nc(-c2ccco2)c2c1CCCC2	-13%	?	-105*	?	?	?
COc1cc(C(=O)NC(=S)Nc2ccc3c(c2)C(=O)N(C)C3=O)cc(OC)c1OC	?	4%	6	-4%	-2%	3.7µM*
CC1=NN(c2nc3ccccc3[nH]2)C(=O)/C1=C/N(C)C	/	21µM*	16	4.6µM*	2.9µM*	?
Cc1c(NC(=O)c2cc3ccccc3o2)cccc1-c1nc2ccccc2o1	1%	/	/	?	/	?
CCCOc1ccc(C(=O)NC(=S)N2CCN(c3ncc4c(=O)c(C(=O)O)cn(CC)c4n3)CC2)cc1	?	-1%	20	23µM*	0%	?
C=CCOC(=O)C(=O)/C=C/c1csc2ccccc12	?	-3%	53	-18%	-1%	?
Cc1ccc(CN2CCN(CC(=O)N=Nc3c(O)[nH]c4ccccc34)CC2)cc1	-25%	-14%	-2	?	-24%	15µM*
c1ccc(-c2nc(C34CC5CC(CC(C5)C3)C4)co2)cc1	-59%	/	/	/	/	/
Cc1ccc(CN2[C@@H](CC3CCCCC3)COCCS2(=O)=O)cc1	0%	19%	-19	?	7%	13µM*
